From ChEMBL document CHEMBL3988442, “University of Dundee, Small-Polar-MMV Screening Library” (2021) come the findings set out here.

SMILES strings stand for the structures.

This assay deals with T1, Arginase-2, mitochondrial (Homo sapiens) (UniProt P78540).
T1 sequence (whole entry): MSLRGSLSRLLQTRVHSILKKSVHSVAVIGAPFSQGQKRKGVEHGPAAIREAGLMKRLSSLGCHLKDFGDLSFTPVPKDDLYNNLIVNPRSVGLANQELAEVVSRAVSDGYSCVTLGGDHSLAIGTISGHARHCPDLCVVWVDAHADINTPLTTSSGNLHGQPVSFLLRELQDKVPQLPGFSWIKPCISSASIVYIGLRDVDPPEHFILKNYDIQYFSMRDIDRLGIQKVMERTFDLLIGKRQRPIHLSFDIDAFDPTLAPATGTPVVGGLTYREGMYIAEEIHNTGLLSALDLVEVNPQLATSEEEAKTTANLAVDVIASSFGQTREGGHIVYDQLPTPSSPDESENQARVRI
The experiment in a line: in vitro enzyme assay to detect the production of urea directly proportional to the activity of Arginase II. Also on record: scale not given: in the data most compounds retested in dose-response had high values. Format: functional. As to conditions: 30 µM.
With `CC(C)NC(=O)[C@]12COC[C@H]1CN(Cc1cnn(C)c1)C2`, the Percent Effect was -13.5%.

For the molecule `CNC(=O)[C@@H]1C[C@H]2CN(C(=O)c3ccco3)C[C@H]2N1C(C)C`, the Percent Effect worked out at 9.19%. With `CN(CC(=O)N1CCCC1c1noc(C2CC2)n1)S(C)(=O)=O` (stereo not given), the Percent Effect stood at 3.78%.

On to `Cc1noc(C)c1C(=O)N1CCCC(c2nccn2Cc2cscn2)C1` (stereo not given), for which the Percent Effect worked out at 5.95%. For `COc1ccc(CNCc2nnc3n2CC(C(F)(F)F)CC3)cc1` (stereo not given), the Percent Effect turned out to be 9.19%. The value for `COc1ccc(C)cc1C(C(=O)O)N1CCN(Cc2ccccn2)CC1` (stereo not given) was 4.87%; that for `Fc1ccc(CNCc2nnc3n2CC(C(F)(F)F)CC3)c(F)c1` (stereo not given) was 8.11%; that for `CN(Cc1ccncc1)C1CC2(CCN(Cc3ccccn3)CC2)C1` was 5.95%.

In the case of `Cc1cc(CN(Cc2ccccc2)CC(O)c2cccs2)on1` (stereo not given), the Percent Effect turned out to be 3.78%.

Turning to `O=C(NCc1ccccn1)[C@]12COC[C@H]1CN(Cc1ccccc1F)C2`, the Percent Effect turned out to be 4.87%. Consider `Cc1nn(CCO)c(C)c1CNC1CCOc2ccccc21` (stereo not given), for which the Percent Effect was -9.19%. For `O=C(Cn1nc2c(cc1=O)CCCC2)NC(C(=O)O)c1ccccc1` (stereo not given), the Percent Effect is -2.7%. The value for `O=C([C@@H]1CCO[C@@H]2CCN(CCc3ccccc3)C[C@@H]21)N1CCCC1` was 11.3%. `CCn1c(NCc2ccccc2)nc2c(C)nn(C)c2c1=O`: the Percent Effect is 8.11%. Consider `CC(C)[C@H](NC(=O)Cn1nc2c(cc1=O)CCCC2)C(=O)O`, for which the Percent Effect stood at 13.5%. Regarding `Cc1ccoc1CNCc1nnc2n1CC(C(F)(F)F)CC2` (stereo not given), the Percent Effect came out at 3.78%. In the case of `CN(Cc1cccnc1)C1CC2(CCN(Cc3cccnc3)CC2)C1`, the Percent Effect is -12.4%.

With `CCC(C(=O)NCc1ccncc1)N(c1ccccc1)S(C)(=O)=O` (stereo not given), the Percent Effect came to 5.95%.

In the case of `Cc1cccc(-c2nc(CN3CC(n4nc(C)cc4C)C3)no2)c1`, the Percent Effect stood at 5.95%. With `CN(Cc1ccco1)[C@@H]1CN(Cc2nccn2C)[C@@H]2CCCO[C@H]12`, the Percent Effect came to 11.3%.

As for `COc1ccccc1Oc1ncccc1CNC(=O)[C@@H](N)[C@@H](C)O`, the Percent Effect amounted to 3.78%.

For the molecule `CC(=O)N1CCN(C(=O)Cn2ccc3c(Cl)cccc32)CC1`, the Percent Effect was found to be 2.7%. Take `Cc1cc(C)n(C2CN(Cc3noc(C4CC4)n3)C2)n1`: the Percent Effect came to 8.11%.

For `NS(=O)(=O)CCNC(=O)c1cc(Br)c2c(c1)OCCO2`, the Percent Effect worked out at 8.11%.

Take `CCc1cc(CNC(=O)N2CCN(c3nc(C)c(C)s3)CC2)on1`: the Percent Effect came out at 3.78%. On to `Cc1nc(NCC2CC2)nc2c1COCC21CCN(CC(=O)N(C)C)C1` (stereo not given), for which the Percent Effect stood at 4.87%. On to `CC(C)C(NC(=O)Cn1nc2c(cc1=O)CCCC2)C(=O)O` (stereo not given), for which the Percent Effect amounted to 7.03%. For `Cc1cc(NC(=O)C2CN(Cc3ccccc3)CCO2)ccn1` (stereo not given), the Percent Effect turned out to be 3.78%. `CNC(=O)[C@H]1C[C@@H]2CN(C(=O)c3cccnc3)C[C@@H]2N1S(C)(=O)=O`: the Percent Effect was determined as 5.95%.

`CNC(=O)[C@H]1C[C@@H]2CN(C(=O)c3ccccn3)C[C@@H]2N1S(C)(=O)=O`: the Percent Effect turned out to be 8.11%. For `O=C(Cn1nc2c(cc1=O)CCCC2)NC(Cc1ccccc1)C(=O)O` (stereo not given), the Percent Effect was -13.5%. Regarding `COCCN1CCC(c2cncc(-c3cccc(Cl)c3)n2)CC1`, the Percent Effect was found to be 5.95%. For the molecule `O=c1[nH]c2c(c(=O)n1C1CCCCC1)CCC2Nc1ccc(Cl)cc1` (stereo not given), the Percent Effect was -2.7%. Turning to `CN(Cc1ccco1)[C@@H]1CN(Cc2ccc(F)cc2)[C@@H]2CCCO[C@H]12`, the Percent Effect is 2.7%. On to `Cc1cnc(C(=O)N2CCCC(c3nccn3Cc3cscn3)C2)cn1` (stereo not given), for which the Percent Effect is -5.95%. With `Cc1ccc([C@@H]2CN(S(=O)(=O)c3cc(C)ccc3F)C[C@H]2N(C)C)cc1`, the Percent Effect came out at 2.7%.

Take `CCn1c(NCc2ccccn2)nc2c(C)nn(C)c2c1=O`: the Percent Effect was -5.95%. For `O=C(O)C(c1ccc(Cl)c(F)c1)N1CCN(Cc2ccccn2)CC1` (stereo not given), the Percent Effect is 5.95%.

As for `Cc1cccc(OCC(O)CN2CCN(c3nccs3)CC2)c1` (stereo not given), the Percent Effect amounted to 3.78%. The value for `CC1=Nc2c(c(=O)[nH]n2C2CCCC2)C(c2ccc(C(=O)O)cc2)S1` (stereo not given) was 7.03%.
